Counter-ions that a name gives are not always drawn. ± gives the standard deviation of the averaged measurements.
These compounds were tested on Danio rerio Tg(wt1b:EGFP) embryo, pronephros (assay: fraction of imaged embryos annotated as normal kidney; higher = less nephrotoxic; extreme values may be limits of the assay). Details: 25 µM; exposure: 24-48 hpf.
How it was run: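 Embryos of the Tg(wt1b:EGFP) zebrafish line were dechorionated and held in 12-well plates with 25 μM compound in 0.5% DMSO and 5 mM HEPES-buffered E3 containing 0.003% PTU, from 24 to 48 hpf at 28.5°C. Larvae were then anaesthetised with tricaine, set dorsal side up in agarose-filled 96-well plates, and their pronephroi imaged by widefield fluorescence at 470 nm over 10 z-slices. Each value is the fraction of embryos per treatment placed in the normal-kidney category after manual annotation of maximum projections.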

Q: Which “fraction of imaged embryos annotated as normal kidney” value (“fraction of imaged embryos annotated” for short) does the source give for CN1CCCN=C1/C=C/c1cccs1 [Pyrantel tartrate] here?
A: 0.917

Q: For C#C[C@]1(O)CC[C@H]2[C@@H]3[C@H](C)CC4=C(CCC(=O)C4)[C@H]3CC[C@@]21C [Tibolone], which “fraction of imaged embryos annotated” value is on record?
A: 0.75

Q: With Nc1ccc(C(=O)NCC(=O)O)cc1 [Aminohippuric acid] as the compound, how does the “fraction of imaged embryos annotated” value read?
A: 0.917

Q: COc1ccc2[nH]cc(CCNC(C)=O)c2c1 [Melatonin] was tested. Which “fraction of imaged embryos annotated” value did it give?
A: 0.917

Q: CN1[C@@H]2CC[C@H]1C[C@@H](OC(c1ccccc1)c1ccccc1)C2 [Benztropine mesylate] was tested. Which “fraction of imaged embryos annotated” value did it give?
A: 0.833

Q: With C=CC1=C(C(=O)O)N2C(=O)[C@@H](NC(=O)/C(=N\OCC(=O)O)c3csc(N)n3)[C@H]2SC1 [Cefixime] as the compound, how does the “fraction of imaged embryos annotated” value read?
A: 0.75

Q: COc1cccc2c1C(=O)c1c(O)c3c(c(O)c1C2=O)C[C@@](O)(C(=O)CO)C[C@@H]3O[C@H]1C[C@H](N)[C@@H](O)[C@H](C)O1 [Epirubicin hydrochloride] was tested. Which “fraction of imaged embryos annotated” value did it give?
A: 0.75

Q: CC(=O)[C@H]1CC[C@H]2[C@@H]3CC=C4C[C@@H](O)CC[C@]4(C)[C@H]3CC[C@]12C [Pregnenolone] was tested. Which “fraction of imaged embryos annotated” value did it give?
A: 0.583

Q: Which “fraction of imaged embryos annotated” value does the source give for CC(C)(S)C(N)C(=O)O (racemic) [D,L-Penicillamine] here?
A: 0.583

Q: With O=C(CCCN1CCN(c2ccccn2)CC1)c1ccc(F)cc1 [Azaperone] as the compound, how does the “fraction of imaged embryos annotated” value read?
A: 0.833

Q: For Clc1cccc(Cl)c1NC1=NCCN1 [Clonidine hydrochloride], which “fraction of imaged embryos annotated” value is on record?
A: 0.583

Q: How did the “fraction of imaged embryos annotated” value turn out when NC(=O)NC1NC(=O)NC1=O (centres undefined) [Allantoin] was run?
A: 0.917

Q: How did the “fraction of imaged embryos annotated” value turn out when Nc1nc(=O)[nH]cc1F [Flucytosine] was run?
A: 0.75

Q: With O=c1[nH]cnc2c1ncn2[C@H]1CC[C@@H](CO)O1 [Didanosine] as the compound, how does the “fraction of imaged embryos annotated” value read?
A: 0.7

Q: Cc1ncc(C[n+]2csc(CCO)c2C)c(N)n1 [Thiamine hydrochloride] was tested. Which “fraction of imaged embryos annotated” value did it give?
A: 0.917

Q: How did the “fraction of imaged embryos annotated” value turn out when CCOC(=O)[C@@](C)(N)Cc1ccc(O)c(O)c1 [Methyldopate hydrochloride] was run?
A: 0.667

Q: Which “fraction of imaged embryos annotated” value does the source give for CCN(CCCCOC(=O)c1ccc(OC)c(OC)c1)C(C)Cc1ccc(OC)cc1 (centres undefined) [Mebeverine hydrochloride] here?
A: 0.833

Q: For CC(=O)NCCCS(=O)(=O)O [Acamprosate calcium], which “fraction of imaged embryos annotated” value is on record?
A: 0.75

Q: Which “fraction of imaged embryos annotated” value does the source give for Nc1c2ccccc2nc2ccccc12 [Aminacrine] here?
A: 1

Q: For Cc1ncc(CO)c(CO)c1O [Pyridoxine hydrochloride], which “fraction of imaged embryos annotated” value is on record?
A: 1

Q: With CCCCCN(C)CCC(O)(P(=O)(O)O)P(=O)(O)O [Ibandronate sodium] as the compound, how does the “fraction of imaged embryos annotated” value read?
A: 0.833

Q: With Cc1cc(=O)n(-c2ccccc2)n1C [Antipyrine] as the compound, how does the “fraction of imaged embryos annotated” value read?
A: 0.667

Q: How did the “fraction of imaged embryos annotated” value turn out when C[C@@H]1NC(=O)NC1=O [Methylhydantoin-5-(L)] was run?
A: 1

Q: With Cc1c(C)c2c(c(C)c1O)CCC(C)(C(=O)O)O2 (centres undefined) [Trolox] as the compound, how does the “fraction of imaged embryos annotated” value read?
A: 0.833

Q: For CCCCOC(=O)c1ccc(N)cc1 [Butamben], which “fraction of imaged embryos annotated” value is on record?
A: 0.917

The compounds below were run on Danio rerio Tg(wt1b:EGFP) embryo, pronephros (assay: pronephric angle neck segment to proximal convoluted tubule (mean of left and right), fold change vs DMSO control; higher = larger pronephric angle). Details: 25 µM; exposure: 24-48 hpf.
How it was run: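 In HEPES-buffered E3 with 0.003% PTU and 0.5% DMSO, dechorionated Tg(wt1b:EGFP) zebrafish embryos were exposed to 25 μM compound from 24 to 48 hpf at 28.5°C. Pronephroi were then imaged dorsally at 470 nm in 10 z-slices, in 96-well plates filled with agarose. On maximum projections, a Fiji macro turned 16 manually placed reference points into distances and angles, and values more than 2 SD from the feature mean were excluded. Features are fold changes relative to the mean of DMSO-treated embryos from the same day.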

Q: With CN(C)CCC=C1c2ccccc2C=Cc2ccccc21 [Cyclobenzaprine hydrochloride] as the compound, how does the “pronephric angle neck segment” value read?
A: 1.03 ± 0.0042

Q: For CC(NCCC(c1ccccc1)c1ccccc1)c1ccccc1 (centres undefined) [Fendiline hydrochloride], which “pronephric angle neck segment” value is on record?
A: 1 ± 0.036

Q: Which “pronephric angle neck segment” value does the source give for c1ccc2c(c1)CCCC2C1=NCCN1 (centres undefined) [Tetrahydrozoline hydrochloride] here?
A: 0.98 ± 0.042

Q: For C=CC(N)CCC(=O)O (centres undefined) [Vigabatrin hydrochloride], which “pronephric angle neck segment” value is on record?
A: 1.05 ± 0.029

Q: With O=c1n(CCCN2CCN(c3cccc(Cl)c3)CC2)nc2ccccn12 [Trazodone hydrochloride] as the compound, how does the “pronephric angle neck segment” value read?
A: 0.997 ± 0.0034

Q: With CCOC(=O)C(C)(C)Oc1ccc(Cl)cc1 [Clofibrate] as the compound, how does the “pronephric angle neck segment” value read?
A: 1.66 ± 0.033

Q: With CCC(NC(C)C)C(O)c1ccc(O)c(O)c1 (centres undefined) [Isoetharine mesylate salt] as the compound, how does the “pronephric angle neck segment” value read?
A: 1.01 ± 0.032

Q: Which “pronephric angle neck segment” value does the source give for CN1CCC(=C2c3ccccc3CCc3cccnc32)CC1 [Azatadine maleate] here?
A: 0.99 ± 0.037

Q: How did the “pronephric angle neck segment” value turn out when COc1ccccc1OCC(O)CO (centres undefined) [Guaifenesin] was run?
A: 1.07 ± 0.035

Q: How did the “pronephric angle neck segment” value turn out when CCOC(=O)n1ccn(C)c1=S [Carbimazole] was run?
A: 1.052 ± 0.0026

Q: With CC(=O)OCC(=O)[C@@]1(O)CC[C@H]2[C@@H]3CCC4=CC(=O)CC[C@]4(C)[C@H]3[C@@H](O)C[C@@]21C [Cortisol acetate] as the compound, how does the “pronephric angle neck segment” value read?
A: 1.01 ± 0.031

Q: Which “pronephric angle neck segment” value does the source give for COc1cc(NS(=O)(=O)c2ccc(N)cc2)nc(OC)n1 [Sulfadimethoxine] here?
A: 1.01 ± 0.021

Q: CCN1CCN(C(=O)N[C@@H](C(=O)N[C@@H]2C(=O)N3[C@@H]2SC(C)(C)[C@@H]3C(=O)O)c2ccccc2)C(=O)C1=O [Piperacillin sodium salt] was tested. Which “pronephric angle neck segment” value did it give?
A: 1.01 ± 0.046

Q: COc1ccc([C@@H]2CC(=O)c3c(O)cc(O[C@@H]4O[C@H](CO[C@@H]5O[C@@H](C)[C@H](O)[C@@H](O)[C@H]5O)[C@@H](O)[C@H](O)[C@H]4O)cc3O2)cc1O [Hesperidin] was tested. Which “pronephric angle neck segment” value did it give?
A: 0.981 ± 0.012

Q: How did the “pronephric angle neck segment” value turn out when CN1CCCN=C1/C=C/c1cccs1 [Pyrantel tartrate] was run?
A: 1.074 ± 0.0072

Q: C#C[C@]1(O)CC[C@H]2[C@@H]3[C@H](C)CC4=C(CCC(=O)C4)[C@H]3CC[C@@]21C [Tibolone] was tested. Which “pronephric angle neck segment” value did it give?
A: 0.924 ± 0.078

Q: How did the “pronephric angle neck segment” value turn out when Nc1ccc(C(=O)NCC(=O)O)cc1 [Aminohippuric acid] was run?
A: 0.991 ± 0.018

Q: How did the “pronephric angle neck segment” value turn out when COc1ccc2[nH]cc(CCNC(C)=O)c2c1 [Melatonin] was run?
A: 1.02 ± 0.056

Q: With CN1[C@@H]2CC[C@H]1C[C@@H](OC(c1ccccc1)c1ccccc1)C2 [Benztropine mesylate] as the compound, how does the “pronephric angle neck segment” value read?
A: 1.04 ± 0.011

Q: Which “pronephric angle neck segment” value does the source give for C=CC1=C(C(=O)O)N2C(=O)[C@@H](NC(=O)/C(=N\OCC(=O)O)c3csc(N)n3)[C@H]2SC1 [Cefixime] here?
A: 1.07 ± 0.1

Q: With COc1cccc2c1C(=O)c1c(O)c3c(c(O)c1C2=O)C[C@@](O)(C(=O)CO)C[C@@H]3O[C@H]1C[C@H](N)[C@@H](O)[C@H](C)O1 [Epirubicin hydrochloride] as the compound, how does the “pronephric angle neck segment” value read?
A: 0.963 ± 0.053

Q: Which “pronephric angle neck segment” value does the source give for CC(=O)[C@H]1CC[C@H]2[C@@H]3CC=C4C[C@@H](O)CC[C@]4(C)[C@H]3CC[C@]12C [Pregnenolone] here?
A: 0.999 ± 0.16

Q: With CC(C)(S)C(N)C(=O)O (racemic) [D,L-Penicillamine] as the compound, how does the “pronephric angle neck segment” value read?
A: 0.996 ± 0.025

Q: O=C(CCCN1CCN(c2ccccn2)CC1)c1ccc(F)cc1 [Azaperone] was tested. Which “pronephric angle neck segment” value did it give?
A: 1 ± 0.019

Q: Which “pronephric angle neck segment” value does the source give for Clc1cccc(Cl)c1NC1=NCCN1 [Clonidine hydrochloride] here?
A: 0.96 ± 0.067

Q: With NC(=O)NC1NC(=O)NC1=O (centres undefined) [Allantoin] as the compound, how does the “pronephric angle neck segment” value read?
A: 0.981 ± 0.024

Q: Which “pronephric angle neck segment” value does the source give for Nc1nc(=O)[nH]cc1F [Flucytosine] here?
A: 1.003 ± 0.0094

Q: O=c1[nH]cnc2c1ncn2[C@H]1CC[C@@H](CO)O1 [Didanosine] was tested. Which “pronephric angle neck segment” value did it give?
A: 0.972 ± 0.041

Q: For Cc1ncc(C[n+]2csc(CCO)c2C)c(N)n1 [Thiamine hydrochloride], which “pronephric angle neck segment” value is on record?
A: 0.994 ± 0.025

Q: For CCOC(=O)[C@@](C)(N)Cc1ccc(O)c(O)c1 [Methyldopate hydrochloride], which “pronephric angle neck segment” value is on record?
A: 1.014 ± 0.0011

Q: How did the “pronephric angle neck segment” value turn out when CCN(CCCCOC(=O)c1ccc(OC)c(OC)c1)C(C)Cc1ccc(OC)cc1 (centres undefined) [Mebeverine hydrochloride] was run?
A: 0.965 ± 0.017

Q: How did the “pronephric angle neck segment” value turn out when CC(=O)NCCCS(=O)(=O)O [Acamprosate calcium] was run?
A: 0.991 ± 0.053

Q: Nc1c2ccccc2nc2ccccc12 [Aminacrine] was tested. Which “pronephric angle neck segment” value did it give?
A: 0.996 ± 0.028

Q: Cc1ncc(CO)c(CO)c1O [Pyridoxine hydrochloride] was tested. Which “pronephric angle neck segment” value did it give?
A: 1.06 ± 0.061

Q: CCCCCN(C)CCC(O)(P(=O)(O)O)P(=O)(O)O [Ibandronate sodium] was tested. Which “pronephric angle neck segment” value did it give?
A: 0.981 ± 0.048

Q: Cc1cc(=O)n(-c2ccccc2)n1C [Antipyrine] was tested. Which “pronephric angle neck segment” value did it give?
A: 1 ± 0.043

Q: With C[C@@H]1NC(=O)NC1=O [Methylhydantoin-5-(L)] as the compound, how does the “pronephric angle neck segment” value read?
A: 0.995 ± 0.031

Q: Which “pronephric angle neck segment” value does the source give for Cc1c(C)c2c(c(C)c1O)CCC(C)(C(=O)O)O2 (centres undefined) [Trolox] here?
A: 1 ± 0.014

Q: CCCCOC(=O)c1ccc(N)cc1 [Butamben] was tested. Which “pronephric angle neck segment” value did it give?
A: 0.9834 ± 0.0087

From the supplement of paper PMC7366291
